Measured values taken from PubChem BioAssay (EPA / NIEHS).
“And” between values parts separate entries of the source, which are not always exact repeats. Equal entries are not always repeated. Some structures have more than one record in an assay (separate samples or runs), and their calls can disagree. The source made the active and inactive calls. Rule for the calls: active = hit-call score of the fitted dose curve at least 0.9, where 1 is the maximum; inactive = score below 0.9.

Experiments:
Details in all cases: mRNA level, 48 h; actives raise or lower the signal
[1] = read-out: NAD(P)H dehydrogenase [quinone] 1 (NQO1), NQO1 (gene 1728); test: LTEA_HepaRG_NQO1: Life Technologies and Expression Analysis (LTEA) Assay for NAD(P)H dehydrogenase [quinone] 1 (NQO1) using HepaRG (AID 2283526)
In short: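 qRT-PCR read-out (Fluidigm TaqMan), normalized to three housekeeping genes, after 48 h chemical exposure of HepaRG cells. Concentrations: eight points, top 100 uM, half-log steps, 0.5% DMSO vehicle. Gain or loss of signal fitted relative to DMSO.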

[2] = read-out: Nuclear factor erythroid 2-related factor 2 (Homo sapiens) (UniProt Q16236); test: LTEA_HepaRG_NFE2L2: Life Technologies and Expression Analysis (LTEA) Assay for Nuclear factor erythroid 2-related factor 2 (NFE2L2) Transcription Factor using HepaRG (AID 2283527);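 for outcome: TaqMan qRT-PCR transcript level normalised to ACTB GAPDH and POLR2A housekeeping genes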
In short: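 NFE2L2 transcript level was read by qRT-PCR (housekeeping ACTB/GAPDH/POLR2A normalisation) after 48 h chemical treatment of HepaRG in serum-free induction medium. Duplicate 8-point half-log curves, top 100 uM, 0.5% DMSO vehicle; up- or down-regulation fitted against vehicle.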

[3] = read-out: succinate dehydrogenase complex iron sulfur subunit B (SDHB), SDHB (gene 6390); test: LTEA_HepaRG_SDHB: Life Technologies and Expression Analysis (LTEA) Assay for succinate dehydrogenase complex iron sulfur subunit B (SDHB) using HepaRG (AID 2283528)
In short: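 HepaRG, 48 h exposure, 8-pt half-log series from 100 uM in 0.5% DMSO, duplicates. Readout: SDHB mRNA by Fluidigm qRT-PCR vs housekeeping genes; bidirectional fit relative to DMSO.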

[4] = read-out: Signal transducer and activator of transcription 3 (Homo sapiens) (UniProt P40763); test: LTEA_HepaRG_STAT3: Life Technologies and Expression Analysis (LTEA) Assay for Signal transducer and activator of transcription (STAT3) using HepaRG (AID 2283529)
In short: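 STAT3 transcript quantified by qRT-PCR against three housekeeping genes (ACTB, GAPDH, POLR2A), fitted both directions relative to DMSO. HepaRG cultures exposed 48 h to eight half-log concentrations, top 100 uM, 0.5% DMSO, serum-free induction medium.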

[5] = read-out: solute carrier (SLCO1B1), SLCO1B1 (gene 10599); test: LTEA_HepaRG_SLCO1B1: Life Technologies and Expression Analysis (LTEA) Assay for solute carrier (SLCO1B1) using HepaRG (AID 2283530)
In short: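 Human HepaRG cultures treated for 48 h with an eight-concentration half-log series topping at 100 uM; SLCO1B1 measured by qRT-PCR and fitted bidirectionally relative to DMSO.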

[6] = read-out: sulfotransferase 2A1 (SULT2A1), SULT2A1 (gene 6822); test: LTEA_HepaRG_SULT2A1: Life Technologies and Expression Analysis (LTEA) Assay for sulfotransferase 2A1 (SULT2A1) using HepaRG (AID 2283531)
In short: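 Gene-expression endpoint in a human liver cell line: SULT2A1 mRNA change after 48 h chemical treatment, curves fitted in both directions relative to 0.5% DMSO vehicle. Concentrations spanned eight half-log steps from 100 uM.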

[7] = read-out: Transforming Growth Factor (TGFA), TGFA (gene 7039); test: LTEA_HepaRG_TGFA: Life Technologies and Expression Analysis (LTEA) Assay for Transforming Growth Factor (TGFA) using HepaRG (AID 2283532)
In short: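 TGFA transcript quantified by qRT-PCR (Fluidigm arrays) against three housekeeping genes, after 48 hours chemical treatment of HepaRG cells. Top concentration 100 uM with half-log dilutions, 8 points, duplicates, 0.5% DMSO.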

[8] = read-out: Transforming Growth Factor (TGFB1), TGFB1 (gene 7040); test: LTEA_HepaRG_TGFB1: Life Technologies and Expression Analysis (LTEA) Assay for Transforming Growth Factor (TGFB1) Transporter using HepaRG (AID 2283533)
In short: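 Eight-point concentration-response (max 100 uM, half-log) in HepaRG under serum-free induction conditions, 48 h. TGFB1 mRNA by qRT-PCR, housekeeping-normalized.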

[9] = read-out: TIMP1, TIMP1 (gene 7076); test: LTEA_HepaRG_TIMP1: Life Technologies and Expression Analysis (LTEA) Assay for TIMP1 using HepaRG (AID 2283534);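 for outcome: TaqMan qRT-PCR signal normalized to ACTB GAPDH and POLR2A housekeeping genes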
In short: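 TIMP1 induction or repression in HepaRG cells after 48 h chemical exposure (eight concentrations, highest 100 uM), assessed by normalized qRT-PCR with bidirectional fitting to DMSO controls.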

[10] = read-out: Tumor necrosis factor receptor 1 (TNFRSF1A), TNFRSF1A (gene 7132); test: LTEA_HepaRG_TNFRSF1A: Life Technologies and Expression Analysis (LTEA) Assay for Tumor necrosis factor receptor 1 (TNFRSF1A) using HepaRG (AID 2283535)
In short: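 Assay uses 48 h chemical treatment of differentiated HepaRG monolayers, tested in duplicate at eight concentrations from 100 uM downward in 0.5% DMSO. mRNA is normalized to ACTB, GAPDH and POLR2A, with induction or suppression fitted relative to vehicle.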

Chain of Nuclear factor erythroid 2-related factor 2 (Homo sapiens) (Q16236 whole entry, looked up): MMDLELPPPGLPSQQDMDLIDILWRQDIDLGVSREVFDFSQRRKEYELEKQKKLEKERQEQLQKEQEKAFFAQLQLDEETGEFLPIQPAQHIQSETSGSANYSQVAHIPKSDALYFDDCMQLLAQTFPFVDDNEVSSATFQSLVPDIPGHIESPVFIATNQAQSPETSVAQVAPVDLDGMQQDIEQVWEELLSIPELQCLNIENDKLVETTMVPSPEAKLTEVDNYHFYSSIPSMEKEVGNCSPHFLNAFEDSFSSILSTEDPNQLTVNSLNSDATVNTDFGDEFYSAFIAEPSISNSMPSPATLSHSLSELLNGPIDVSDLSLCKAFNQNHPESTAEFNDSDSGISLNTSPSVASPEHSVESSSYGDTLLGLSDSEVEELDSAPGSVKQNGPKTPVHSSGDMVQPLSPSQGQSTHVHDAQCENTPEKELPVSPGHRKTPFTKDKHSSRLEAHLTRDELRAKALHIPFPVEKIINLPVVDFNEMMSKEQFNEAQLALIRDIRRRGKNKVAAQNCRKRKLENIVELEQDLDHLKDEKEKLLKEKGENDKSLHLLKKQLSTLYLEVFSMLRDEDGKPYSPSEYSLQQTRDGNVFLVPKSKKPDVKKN
Chain of Signal transducer and activator of transcription 3 (Homo sapiens) (P40763 whole entry, looked up): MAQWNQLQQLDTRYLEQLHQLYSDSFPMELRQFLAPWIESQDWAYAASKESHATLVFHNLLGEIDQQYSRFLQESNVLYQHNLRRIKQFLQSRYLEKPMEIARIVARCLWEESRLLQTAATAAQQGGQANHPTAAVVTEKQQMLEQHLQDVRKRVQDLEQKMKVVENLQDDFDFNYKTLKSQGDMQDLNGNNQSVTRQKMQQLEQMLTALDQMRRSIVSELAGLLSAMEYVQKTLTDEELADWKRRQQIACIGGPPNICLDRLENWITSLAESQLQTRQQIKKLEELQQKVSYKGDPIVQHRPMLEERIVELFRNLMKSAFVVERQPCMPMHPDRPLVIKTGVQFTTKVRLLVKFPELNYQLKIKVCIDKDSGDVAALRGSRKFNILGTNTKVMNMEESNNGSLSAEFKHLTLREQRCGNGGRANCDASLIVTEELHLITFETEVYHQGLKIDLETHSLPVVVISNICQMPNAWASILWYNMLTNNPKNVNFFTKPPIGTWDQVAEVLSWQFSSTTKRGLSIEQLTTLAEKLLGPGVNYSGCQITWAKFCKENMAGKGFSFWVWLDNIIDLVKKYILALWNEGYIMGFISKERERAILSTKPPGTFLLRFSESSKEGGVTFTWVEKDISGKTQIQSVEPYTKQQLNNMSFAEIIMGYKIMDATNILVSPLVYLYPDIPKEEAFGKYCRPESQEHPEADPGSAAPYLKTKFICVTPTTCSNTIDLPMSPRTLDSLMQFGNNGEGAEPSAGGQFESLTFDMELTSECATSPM

Row | SMILES | outcome [1] | outcome [2] | outcome [3] | outcome [4] | outcome [5] | outcome [6] | outcome [7] | outcome [8] | outcome [9] | outcome [10] | AC50 [6] | AC50 [8] | AC50 [3] | AC50 [5] | AC50 [2] | AC50 [7] | AC50 [9] | AC50 [1] | AC50 [4] | AC50 [10]
1 | CCCCOC(=O)C(C)Oc1ccc(Oc2ccc(C(F)(F)F)cn2)cc1 (configuration not stated) | inactive | inactive | inactive | inactive | inactive | inactive | inactive | inactive | inactive | inactive | – | – | – | – | – | – | – | – | – | –
2 | CCCCC(CC)CN1C(=O)C2C3C=CC(C3)C2C1=O (configuration not stated) | inactive | inactive | inactive | inactive | inactive | – | inactive | – | inactive | inactive | 86.1 µM (active) | 78.8 µM (active) | – | – | – | – | – | – | – | –
3 | CC(C)(c1ccc(O)cc1)c1ccc(O)cc1 | inactive | inactive | inactive | inactive | inactive | inactive | inactive | inactive | inactive | inactive | 291 µM (active) | – | 0.005 µM (active) | 9.92 µM (active) | – | – | – | – | – | –
4 | CCCCCOC(=O)COc1cc(N2C(=O)C3=C(CCCC3)C2=O)c(F)cc1Cl | inactive | inactive | inactive | inactive | inactive | inactive | inactive | inactive | inactive | inactive | – | – | – | – | – | – | – | – | – | –
5 | Cc1nn(C)c(Oc2ccccc2)c1C=NOCc1ccc(C(=O)OC(C)(C)C)cc1 | inactive | – | inactive | inactive | – | – | – | – | – | inactive | 42.4 µM (active) | 63.2 µM (active) | – | 23.2 µM (active) | 33 µM (active) | 12.2 µM (active) | 6.47 µM (active) | – | – | –
6 | O=C(O)C1(C(=O)Nc2ccc(Cl)cc2Cl)CC1 | inactive | inactive | – | inactive | – | – | inactive | inactive | inactive | inactive | 87.4 µM (active) | – | 78.4 µM (active) | 77.1 µM (active) | – | – | – | – | – | –
7 | CCCN(CCC)c1c([N+](=O)[O-])cc(C(F)(F)F)c(N)c1[N+](=O)[O-] | inactive | inactive | inactive | inactive | inactive | inactive | inactive | – | inactive | inactive | – | 50 µM (active) | – | – | – | – | – | – | – | –
8 | CN(C)C(=O)Nc1ccc(Cl)c(Cl)c1 | inactive | – | inactive | inactive | inactive | inactive | inactive | inactive | inactive | inactive | – | – | – | – | 83.3 µM (active) | – | – | – | – | –
9 | S=C(S)NCCNC(=S)S.[Mn+2].[S-]C([S-])=NCCN=C([S-])[S-].[Zn+2] | inactive | inactive | – | – | – | – | – | inactive | inactive | inactive | 1.2 µM (active) and 1.29 µM (active) and 1.56 µM (active) | – | 601 nM (active) and 552 nM (active) and 792 nM (active) | 1.25 µM (active) and 1.22 µM (active) and 1.54 µM (active) | 255 nM (active) and 539 nM (active) | 4.16 µM (active) and 3.27 µM (active) and 4.59 µM (active) | 6.38 µM (active) | 0.903 µM (active) | 809 nM (active) and 549 nM (active) and 297 nM (active) | 1.21 µM (active) and 2.33 µM (active)
10 | S=C([S-])NCCNC(=S)[S-].[Mn+2] | inactive | inactive | – | – | – | – | – | inactive | inactive | – | 3.76 µM (active) | – | 1.77 µM (active) | 3.85 µM (active) | – | 7.01 µM (active) | – | – | 1.94 µM (active) | 3.32 µM (active)
11 | CCOC(=O)COc1cc(-n2ncc(C(F)(F)F)c(C)c2=O)c(F)cc1Cl | inactive | inactive | inactive | inactive | inactive | inactive | inactive | inactive | inactive | inactive | – | – | – | – | – | – | – | – | – | –
12 | CCCCOC(=O)[C@@H](C)Oc1ccc(Oc2ccc(C(F)(F)F)cn2)cc1 | inactive | inactive | inactive | inactive | inactive | inactive | inactive | inactive | inactive | inactive | – | – | – | – | – | – | – | – | – | –
13 | CC(C)CCCCCCc1ccc(O)cc1 | inactive | inactive | inactive | inactive | inactive | inactive | inactive | inactive | inactive | inactive | – | – | – | – | – | – | – | – | – | –
14 | N[C@@H](Cc1cc(I)c(Oc2ccc(O)c(I)c2)c(I)c1)C(=O)O | inactive | inactive | inactive | inactive | – | – | inactive | – | inactive | inactive | 27.1 µM (active) | 63.2 µM (active) | – | 27.5 µM (active) | – | – | – | – | – | –
15 | CCCN(CCC)C(=O)SCC | inactive | inactive | inactive | inactive | inactive | inactive | inactive | inactive | inactive | inactive | – | – | – | – | – | – | – | – | – | –
16 | CCOC(=O)C(C)Oc1ccc(Oc2cnc3cc(Cl)ccc3n2)cc1 (configuration not stated) | inactive | inactive | inactive | inactive | inactive | – | inactive | inactive | inactive | inactive | 2.34 µM (active) | – | – | – | – | – | – | – | – | –
17 | C[C@]12C[C@H](O)[C@H]3[C@@H](CCC4=CC(=O)CC[C@@]43C)[C@@H]1CC[C@@H]2C(=O)CO | inactive | inactive | inactive | inactive | – | – | inactive | inactive | inactive | inactive | 66.4 µM (active) | – | – | 50 µM (active) | – | – | – | – | – | –
18 | N#CSCSc1nc2ccccc2s1 | inactive | inactive | inactive | inactive | – | inactive | inactive | inactive | inactive | inactive | – | – | – | 95.8 µM (active) | – | – | – | – | – | –
19 | CCCOC(=O)NCCCN(C)C | inactive | inactive | inactive | inactive | inactive | inactive | inactive | inactive | inactive | inactive | – | – | – | – | – | – | – | – | – | –
20 | Oc1ccc(C(c2ccc(O)cc2)C(Cl)(Cl)Cl)cc1 | – | – | – | – | inactive | – | – | – | – | – | 84.3 µM (active) | 87.1 µM (active) | 80.6 µM (active) | – | 78.2 µM (active) | 80.7 µM (active) | 79.2 µM (active) | 82.7 µM (active) | 76.8 µM (active) | 87.3 µM (active)
21 | O=C(c1ccc(O)cc1O)c1ccc(O)cc1O | inactive | inactive | inactive | inactive | inactive | inactive | inactive | inactive | inactive | inactive | – | – | – | – | – | – | – | – | – | –
22 | CCCCC(CC)COC(=O)c1ccccc1C(=O)O (configuration not stated) | inactive | inactive | inactive | inactive | inactive | inactive | inactive | inactive | inactive | inactive | – | – | – | – | – | – | – | – | – | –
23 | O=C(O)c1ccccc1 | inactive | inactive | inactive | inactive | inactive | inactive | inactive | inactive | inactive | inactive | – | – | – | – | – | – | – | – | – | –
24 | COCCO | inactive | inactive | inactive | inactive | inactive | inactive | inactive | inactive | inactive | inactive | – | – | – | – | – | – | – | – | – | –
25 | CC(=O)S[C@@H]1CC2=CC(=O)CC[C@]2(C)[C@H]2CC[C@@]3(C)[C@@H](CC[C@@]34CCC(=O)O4)[C@H]12 | inactive | inactive | inactive | inactive | – | – | inactive | inactive | inactive | inactive | 50 µM (active) | – | – | 50.4 µM (active) | – | – | – | – | – | –
26 | c1ccc(Nc2ccccc2)cc1 | inactive | inactive | inactive | inactive | inactive | inactive | inactive | inactive | inactive | inactive | – | – | – | – | – | – | – | – | – | –
